The full list was thinned out, with hits kept by preference.
hDAT+cocaine – human DAT dopamine uptake with cocaine, either direction; Q01959; LLC-PK1 hDAT cells, [14C]-dopamine uptake with cocaine IC80; actives deviate in either direction; B-score at 10 µM; 110,000 compounds, 1.3% hits;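 active = Z score or B-score, a plate-position-corrected score, falls beyond the plate's 99.7% confidence bounds, in either direction; inactive = both scores lie inside the 99.7% bounds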
ROCK2 inh – blocks human Rho kinase 2 activity. O75116. purified ROCK2, Kinase-Glo ATP depletion luminescence. inhibition, % at 6 µM. 60,000 compounds, 0.35% hits. AID 604;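 active = inhibition above the screen-wide mean inhibition plus 3 SD, cut at about 18% in these data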
JNK3 inh – JNK3 (human) kinase inhibition; purified JNK3 kinase activity, HTS; inhibition, % at 8 µM; AID 746; 60,000 compounds, 0.61% hits; in the data active = inhibition above about 17%
D1 mod – D1 dopamine receptor (human) allosteric modulation; P21728; HEK293 D1, CRE-luciferase, dopamine EC30 potentiation; actives deviate in either direction; B-score at 10 µM; 58,000 compounds, 5.9% hits;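 active = luminescence count or its row- and column-corrected plate score outside the 99.7% band of the plate's sample wells, on either side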
PKA inh – inhibitors of human protein kinase A; P17612; PKA Kemptide phosphorylation, Kinase-Glo ATP luminescence; inhibition, % at 6 µM; 65,000 compounds, 0.1% hits;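 active = inhibition above the screen-wide mean inhibition plus 3 SD, cut at about 21% in these data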
D1 PAM confirm – confirmation of human D1 dopamine receptor allosteric modulators; shares compounds with D1 mod; HEK293 D1 CRE-luciferase, dopamine EC30 potentiation; active compounds read high; luminescence at 10 µM; 2,200 compounds, 88% hits;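 active = luminescence in either of two replicates above the same-plate mean plus 3 SD of the low-dose dopamine control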
D1 ag no DA – activates D1 CRE-luciferase signal without dopamine present | shares compounds with D1 mod | luminescence at 10 µM | 1,900 compounds, 0.8% hits | HEK293 D1 CRE-luciferase, luminescence, no dopamine; active compounds read high; in the data active = luminescence above about 3900
Isoprot counter – counter-screen for D1 modulators: isoproterenol response in HEK293 cells. shares compounds with D1 mod. HEK293 D1 CRE-luciferase, isoproterenol EC30 counter-screen. calls only at 10 µM. 2,200 compounds, 63% hits;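 active = luminescence in either replicate above plate mean of wells with a partly effective reference agonist dose plus 3 SD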;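 note: isoproterenol raises cAMP through native beta-adrenoceptor Gs so signal bypasses D1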
Of the large screens only hits and unclear results are named; the others gave an inactive call (follow-up assays come after a bar, where shown).

Cc1oc2ccc(OCC(N)=O)cc2c1C(=O)OC(C)C	JNK3 inh 32, D1 mod 4.6 | D1 PAM confirm 6628 | D1 ag no DA inactive | Isoprot counter inactive
O=c1oc2ccccc2c2c1ncn2-c1ccccc1	D1 mod 3.6 | D1 PAM confirm 9304 | D1 ag no DA inactive | Isoprot counter active
CCCN(CCC)C(=S)NC(=O)c1ccc(-c2ccccc2)cc1	none (no result: ROCK2 inh, JNK3 inh, D1 mod, PKA inh)
COc1ccc(-c2nn(-c3ccccc3)cc2CO)cc1OC	D1 mod 6.7 | D1 PAM confirm 13160 | D1 ag no DA inactive | Isoprot counter active
CCOc1ccc(N(CC(=O)OC)S(=O)(=O)c2ccc(OC)c(OC)c2)cc1	D1 mod 3.6 | D1 PAM confirm 12916 | D1 ag no DA inactive | Isoprot counter active
Clc1ccc(-n2ncc3c(N4CCCCCC4)ncnc32)cc1	D1 mod -8.6
Cc1ccccc1OCC(=O)NNC(=O)c1ccc(-c2ccccc2)cc1	none (no result: ROCK2 inh, JNK3 inh, D1 mod, PKA inh)
O=C(CCc1nc(-c2ccccc2F)no1)Nc1ccc(Oc2ccccc2)cc1	D1 mod 8.6 | D1 PAM confirm inactive | D1 ag no DA inactive | Isoprot counter inactive
CCc1ccccc1-n1c(SCC(=O)Nc2ccc3c(c2)OCCO3)nc2[nH]ncc2c1=O	none
Cc1cc(N2CCN(c3ccccc3)CC2)nc(NCc2ccccc2)n1	D1 mod -3.5
COc1cc2ccccc2cc1-c1nnc(COc2ccccc2)o1	none
Cc1nc(NS(=O)(=O)c2ccccc2)sc1NC(=O)OC(C)C	D1 mod 2.4 | D1 PAM confirm inactive | Isoprot counter inactive
Cc1cc(F)ccc1S(=O)(=O)Nc1c(C)n(C)n(-c2ccccc2)c1=O	D1 mod 5 | D1 PAM confirm inactive | D1 ag no DA inactive | Isoprot counter inactive
Cc1sc2nc(SC(C)C)nc(N)c2c1C	D1 mod 14 | D1 PAM confirm 13552 | D1 ag no DA inactive | Isoprot counter active
CC1(C)Cc2nc(N3CCOCC3)c(C#N)cc2CO1	D1 mod 2.8 | D1 PAM confirm 9156 | Isoprot counter inactive
O=C(NC1CC1)C1=C[C@@H](c2csc3ccccc23)C[C@@H](OCc2ccc(CO)cc2)O1	none (no result: ROCK2 inh, JNK3 inh, D1 mod, PKA inh)
CCN(CC(=O)Nc1ccccc1C(=O)OC)S(=O)(=O)c1ccccc1	none
CCc1nnc(NC(=O)CSc2nc(C)c3c(c2C#N)CCCC3)s1	D1 mod 5.8 | D1 PAM confirm 11752 | Isoprot counter active
Cc1nc(N2CCOCC2)c(C#N)c2c1COC(C)(C)C2	none (no result: D1 mod)
COc1ccc(C2C(C(N)=O)=C(C)Nc3nc(-c4ccccc4OC)nn32)cc1OC (configuration not stated)	none
N#CCSc1nc2cc(C(=O)N3CCC(C(N)=O)CC3)ccc2c2nc3ccccc3n12	D1 mod 10 | D1 PAM confirm 12528 | D1 ag no DA inactive | Isoprot counter active
O=C1N(CN2CCC3(CC2)OCCO3)c2ccccc2C12OCCCO2	none
N#Cc1c(Cl)nc(SCc2ccccc2)nc1-c1ccccc1	none (no result: ROCK2 inh, JNK3 inh, D1 mod, PKA inh)
COC(=O)[C@@H]1C[C@@H]2CC[C@@H](O)C[C@@H]2N1Cc1ccc(N2CCN(C)CC2)cc1	none (no result: ROCK2 inh, JNK3 inh, D1 mod, PKA inh)
COc1cccc(C2/C(=C(/O)c3ccncc3)C(=O)C(=O)N2CCCN2CCOCC2)c1OC (configuration not stated)	none (no result: hDAT+cocaine)
CCCCc1nc2n[nH]c(N)c2c2c1CCC2	D1 mod 7.9 | D1 PAM confirm 22688 | D1 ag no DA inactive | Isoprot counter active
COc1ccc(-c2cc(C(=O)N3CCOCC3)no2)cc1OC	D1 mod 6 | D1 PAM confirm 11468 | D1 ag no DA inactive | Isoprot counter active
CC(C)OC(=O)CN1CCN(C2c3ccccc3-c3ccccc32)CC1	none
O=C1OCCC1Sc1nnc(-c2ccc(Br)cc2)o1 (configuration not stated)	none (no result: ROCK2 inh, JNK3 inh, D1 mod)
COC(=O)c1sc(NC(=O)c2cc3c(s2)CCCC3)nc1C	none
CCc1nc(N2CCOCC2)c(C#N)c2c1COC(C)(C)C2	D1 mod 5.6 | D1 PAM confirm 15288 | Isoprot counter active
COc1ccc(CN2CC(C(=O)NCCc3ccc(C)cc3)CC2=O)cc1 (configuration not stated)	none (no result: ROCK2 inh, JNK3 inh, D1 mod, PKA inh)
COc1ccc(NC(=O)CSc2nc(C)c3c(c2C#N)CCCC3)cc1	none (no result: ROCK2 inh, JNK3 inh, D1 mod, PKA inh)
CCO[C@H]1OC(C(N)=O)=C[C@@H](C)[C@@H]1CCCO	none (no result: ROCK2 inh, JNK3 inh, D1 mod, PKA inh)
Cc1ccnc(Sc2nc3c(c(=O)[nH]c(=O)n3C)n2CCCc2ccccc2)n1	none (no result: ROCK2 inh, JNK3 inh, D1 mod)
COc1ccccc1-c1cc(C(=O)NC(C)C)no1	D1 mod -3.2
COc1ccc(-c2cc(C(=O)N(C)Cc3ccccc3)no2)cc1OC	D1 mod 17 | D1 PAM confirm 18128 | Isoprot counter active
OCCNc1ncnc2c1c(-c1ccccc1)c(-c1ccccc1)n2Cc1ccco1	D1 mod 5.8 | D1 PAM confirm 8384 | D1 ag no DA inactive | Isoprot counter inactive
O=C1N(CN2CCN(c3cccc(Cl)c3)CC2)c2ccccc2C12OCCCO2	D1 mod 2.4 | D1 PAM confirm 3096 | D1 ag no DA inactive | Isoprot counter inactive
CCCS(=O)(=O)N1CCC(C(=O)NCCN(C)Cc2ccccc2)CC1	D1 mod 2.6 | D1 PAM confirm inactive | D1 ag no DA inactive | Isoprot counter inactive
OCc1cn(-c2ccccc2)nc1-c1ccc2c(c1)OCCO2	none
O=C(c1cccs1)N(Cc1ccco1)c1nc(-c2ccc(F)cc2)cs1	none (no result: ROCK2 inh, JNK3 inh, D1 mod, PKA inh)
COC(=O)C(C)Sc1nc2c(c(=O)[nH]c(=O)n2C)n1CCCc1ccccc1 (configuration not stated)	D1 mod 4.7 | D1 PAM confirm 8864 | D1 ag no DA inactive | Isoprot counter active
CCOC(=O)Cn1c(=O)oc2cc(S(=O)(=O)Nc3ccc(N(CC)CC)cc3C)ccc21	none
Cc1cccn2c(=O)c3cc(C(=O)N4CCc5ccccc5C4)n(C)c3nc12	none (no result: hDAT+cocaine)
C=C(C)Cn1c(NCCC)nc2c1c(=O)n(C)c(=O)n2C	none (no result: hDAT+cocaine)
COc1ccc(C(=O)Nc2ccc(NC(=O)c3cnccn3)cn2)cc1	none (no result: ROCK2 inh, JNK3 inh, D1 mod, PKA inh)
COc1ccccc1NC(=O)N(Cc1ccc2c(c1)OCO2)Cc1nc2ccccc2c(=O)[nH]1	D1 mod 4.9 | D1 PAM confirm 5620 | D1 ag no DA inactive | Isoprot counter inactive
Cc1nn(-c2ccccc2)c2c1/C(=N/O)CC(C)(C)C2	D1 mod 12 (no result: hDAT+cocaine) | D1 PAM confirm 11596 | D1 ag no DA inactive | Isoprot counter active
CC(C)C[C@H](NC(=O)c1nc[nH]c1C(=O)NCc1ccccc1)C(=O)OCc1ccccc1	none (no result: ROCK2 inh, JNK3 inh, D1 mod, PKA inh)
N#C/C(=C/c1ccc(OCc2ccccc2)cc1)C(=O)NC1CCCCC1	none (no result: ROCK2 inh, JNK3 inh, D1 mod, PKA inh)
c1ccc(-c2oc3ncnc(NCCCn4ccnc4)c3c2-c2ccccc2)cc1	hDAT+cocaine 2.7, D1 mod 3.8 | D1 PAM confirm 9476 | D1 ag no DA inactive | Isoprot counter active
COc1ccc(OC)c(C2=NOC(C(=O)NCc3ccco3)C2)c1 (configuration not stated)	none (no result: ROCK2 inh, JNK3 inh, D1 mod, PKA inh)
COc1cccc2c(=O)c(SC(F)(F)C(F)C(F)(F)F)c(C)[nH]c12 (configuration not stated)	none
CCOC(=O)Cn1cc(C(=O)OC)c2ccccc21	none

Assay outcomes as filed in PubChem.
